Screens (PubChem)
Shiga toxin inh: blocks Shiga toxin action in Vero cells; 290,000 compounds, 9.2% hits; inhibition, % at 38.7 µM; Vero cells, Shiga toxin protein synthesis inhibition reporter; AID 2315; in the data active = inhibition mostly above about 28%, no sharp cut-off; inactive = mostly below about 43%; note: 0% is about no effect
Pf growth 48h: P. falciparum growth inhibition at 48 hours (one generation); P. falciparum luciferase growth in erythrocytes, 48 h; Potency, µM (highest dose often 28.7 µM), without a hit: at the top dose activity change, negative = inhibition, actives largely listed as inhibitors; 310,000 compounds, 5.9% hits; note: potency is the fitted concentration of half-maximal effect; % is set by controls: 0 for no effect and ±100 for the full control effect
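A one-generation exposure of luciferase-tagged malaria parasites in RPMI 1640/Albumax erythrocyte culture, 37 C and 5% CO2. Inhibition is inferred from decreased luminescence after adding detection reagent.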
Sm TGR inh: blocks Schistosoma mansoni thioredoxin glutathione reductase; Q962Y6; purified TGR, DTNB reduction, TNB absorbance 405 nm; Potency, µM (top dose mostly 114 µM), without a hit: at the highest dose activity change, negative = inhibition, actives largely listed as inhibitors; 360,000 compounds, 3% hits; note: potency is the fitted concentration of half-maximal effect; % is set by controls: 0 for no effect and ±100 for the full control effect; nearly all actives have a fitted effect of over 60% in size
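TGR 20 nM + NADPH 100 uM (dispensed conc.), cpd preinc 15 min RT; start with NADPH (500 uM addition) then DTNB (15 mM addition). Kinetic TNB absorbance, 405 nm filter. Four-parameter Hill fit across titration.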
NS1 inh: inhibitors of influenza NS1 protein function; Potency, µM (series often up to 46.1 µM), without a hit: top-dose activity, positive = more growth; 270,000 compounds, 0.4% hits; calls by dose curve; note: potency is the fitted concentration of half-maximal effect; actives are rising curves; nearly all actives have a fitted effect of over 50% in size
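Read-out: OD600 growth recovery of NS1-expressing budding yeast. Cells grown overnight at 30C in -URA glucose medium, washed, resuspended and diluted 1:100 in 2% galactose assay medium, pH 6.0. Same strain lacking NS1 served as positive control.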
Cycloheximide cs: counter-screen hit for Shiga toxin inhibitors, cycloheximide | 300,000 compounds, 12% hits | max response, % | cell reporter, cycloheximide protein synthesis inhibition counterscreen; in the data active = max response mostly above about 13%, no sharp cut-off; inactive = mostly below about 14%; note: read at 38.3 µM for the half of the compounds with a filed dose; 0% is about no effect
Pf growth 96h: P. falciparum growth inhibition at 96 hour, primary screen for plastid delayed-death inhibitors; P. falciparum luciferase reporter growth, 96 h; Potency, µM (top dose mostly 28.7 µM), without a hit: top-dose activity change, negative = inhibition, most hits filed as inhibitors; 320,000 compounds, 6.9% hits; AID 504834; note: potency is the fitted concentration of half-maximal effect; % is set by controls: 0 for no effect and ±100 for the full control effect
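Parasite growth measured via integrated firefly luciferase reporter in P. falciparum. Infected erythrocytes at 2% hematocrit, 0.05% parasitemia final were treated 96 hours at 37 C under 5% CO2, and luminescence was read.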
Active calls of the source: *; u = inconclusive; x = not tested or not shown; ! = not active in a repeat; [ ] = remark or other dose. Only some compounds are listed: those with a hit (about 21% of all), similar ones and a draw of the others. Unless noted, calls come from the whole dose curve; as a rule, active = well fitted curve in the direction sought with a large enough effect; inconclusive = small, poorly fitted or top-dose-only effect, or another doubt; inactive = no such curve, though single readings can be large; an effect the other way counts as inactive or inconclusive.

SMILES	Shiga toxin inh	Pf growth 48h	Sm TGR inh	NS1 inh	Cycloheximide cs	Pf growth 96h
CCC(C(=O)O/N=C(\N)c1ccc(C)cc1)c1ccccc1 (centres undefined)	21.0	x	3.8%	3.1%	13.9	54.5%
Cc1cccc(C)c1NC(=S)N/N=C1\CC2CC=CC12 (centres undefined)	20.5	u	-31.4%	2.0%	-1.1	9.28µM*
CCCCN1/C(=C/c2cccc[n+]2C)Sc2cc(NC(C)=O)ccc21	-9.0	4.15µM*	14.5%	1.1%	1.5	10.9%
CC1CCN(S(=O)(=O)c2ccc3c(c2)CCC(=O)N3CC(=O)Nc2cccc(C#N)c2)CC1	x	11.7µM*	9.7%	x	x	u
COCCN(Cc1ccc(C)c(Br)c1)C(=O)Cn1cnc(S(=O)(=O)N2CCCC2)c1	-7.5	6.7%	5.1%	4.5%	3.3	u
CC1CCc2[nH]c3ccc(C(=O)N(C)CC(=O)Nc4ccccc4C(F)(F)F)cc3c2C1 (centres undefined)	x	u	-2.4%	x	x	u
COc1ccc(-c2c(-c3ccc(OC)c(C)c3O)n[nH]c2C)cc1	-13.0	-11.6%	7.8%	-28.0%	1.4	11.7µM*
CCC(=O)N1CCN(c2nnc(-c3ccccc3)c3ccccc23)CC1	-14.7	-14.9%	-7.4%	-4.3%	-1.2	-24.2%
Cc1sc(NC(=O)CS(=O)(=O)c2ccccc2)c(C#N)c1C	x	60.7%	4.5%	x	x	72.8%
Cc1ccc(C2=NN(C(=O)c3ccccc3F)C(c3ccccc3F)C2)cc1 (centres undefined)	-2.1	4.15µM*	10.1%	6.0%	3.1	-42.5%
Cc1cc(C)cc(-n2c(SCC(=O)N3CCc4ccccc43)nc3c([nH]c4ccccc43)c2=O)c1	x	x	2.9%	x	x	x
Cc1c(OCC(=O)NCc2cccnc2)ccc2c3c(c(=O)oc12)CCCC3	-9.4	-10.4%	-7.0%	0.7%	-2.5	13.1µM*
COc1ccc(Cn2c(N)c(C#N)c3nc4ccccc4nc32)cc1OC	-6.5	x	-23.9%	18.7%	-1.0	u
Cc1cc2n(n1)C(c1ccc(N(C)C)cc1)Nc1ccccc1-2 (centres undefined)	48.1*	86.0%	-23.2%	-31.3%	47.5*	2.5%
S=c1[nH]c2cc3ccccc3cc2[nH]1	97.7*!	-0.5%	8.91µM*!	-4.3%	43.5*!	u
O=C(CCNc1ccc(F)c(Cl)c1)c1ccco1	6.7	-2.8%	8.91µM*	-12.4%	10.4	u
COC(=O)N/N=C\c1ccc(OC/C=C/c2ccccc2)c(OC)c1	-12.0	10.4%	3.1%	-11.9%	-1.9	u
CCCOc1ccc(CSc2n[nH]c(C)n2)cc1	55.3*	108.9%	2.1%	-64.1%	32.3*	106.4%
O=C(CSc1nc2ccccc2s1)c1ccc(O)cc1O	59.2*	33.2%	1.2%	-37.7%	22.1*	45.3%
O=C1CSC(=S)N1/N=C\c1ccc(Cl)c([N+](=O)[O-])c1	x	x	x	16.7%	x	x
COC(=O)C1=C(C)N(Cc2ccco2)C(=O)N[C@H]1c1ccc(Br)cc1	-11.8	u	35.5µM*	-6.6%	-2.3	u
COc1ccc(CC(=O)Oc2ccc(C#N)cc2)cc1	-8.1	0.0%	3.8%	7.2%	-1.7	u
O=C(NC(=S)Nc1ccc(F)c(Cl)c1)C1CC1	16.8	-37.2%	15.8µM*	-18.3%	27.7*	-6.5%
Cc1cccc(C(=O)OC(C)C(=O)N2CCc3ccccc3C2)c1C (centres undefined)	x	-24.5%	4.2%	x	x	u
Cc1onc(-c2ccccc2Cl)c1C(=O)Oc1ccccc1F	x	x	0.3%	x	x	x
COc1cc(C2Oc3ccccc3C=C2[N+](=O)[O-])cc(OC)c1OC (centres undefined)	-13.2	u	31.6µM*	-128.4%	-9.0	u
Cc1cc(C)cc(N2C(=O)CSC23C(=O)N(CC(=O)Nc2ccc(F)cc2F)c2ccccc23)c1 (centres undefined)	x	x	6.0%	x	x	x
Cc1ccsc1/C=N/N=C/c1sccc1C	x	487.8%	1.2%	-25.8%	48.0*	8.28µM*
COc1cc(NC(=O)c2cc([N+](=O)[O-])ccc2NC(=O)CNCc2ccccn2)cc(OC)c1	-7.2	u	-1.7%	-3.6%	-6.9	-25.2%
